For 40 molecules, growth results are on record in PubChem BioAssay (NCI).

Compounds without any hit were thinned out: in the full panel of roughly 83,000, 20% have a hit.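 Step 1: grow cells in 96-well plates. Step 2: add test compound at a single concentration. Step 3: incubate 48 h. Step 4: record percent growth.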 Calls of active or inactive are those of the source.

The subject of the assay is UACC-62 melanoma. Briefly: NCI-60 one-dose screen, 48 h (100 = growth as untreated, 0 = no growth, -100 = all killed). To be noted: 10 µM unless noted. The protocol:
Growth inhibition of the UACC-62 human tumor cell line is measured as a screen for anti-cancer activity. Cells are grown in 96 well plates and exposed to the test compound for 48 hours. Compounds are tested at a single concentration, which is 10^-5 M for most compounds. The reported endpoint is percent growth (GI% or GIPRCNT), where numbers from 0 - 100% represent growth inhibition, and numbers from -100% - 0 represent cell death. For example, a value of 40 represents 60% growth inhibition. A value of 0 means no net growth occurred over the course of the experiment. A value of -40 indicates 40% of cells at the beginning of the experiment died by the end of the experiment. A value of -100 means all cells are dead at the end of the experiment.
NCI-60 Human Tumor Cell Lines Screen was performed using the standard one-dose NCI protocol, which is described in more detail at https://dtp.cancer.gov/discovery_development/nci-60/default.htm.
Compounds with GIPRCNT values below 10 were considered active. Activity score was based on GIPRCNT using the following formula: […]
Score is 0 for GIPRCNT values of 100 or above, 50 for GIPRCNT values of 0, and 100 for GIPRCNT values of -100.
As for `Clc1ccccc1-c1nc(Nc2nc3ccccc3s2)nc(C(Cl)(Cl)Cl)n1`, the growth is 48.1% (inactive). In the case of `N#CC1=C(N)Oc2c(c(N)nn2-c2ccccc2)C1c1ccc(Cl)cc1Cl` (stereo not given), the growth was 88.7% (inactive). `COc1ccc(-c2cc(=O)oc3ccc(Cl)cc23)cc1F`: the growth was 30.1% (inactive).

Regarding `CC(=O)c1c(C)[nH]c(-c2nc3ccc(N4CCN(C)CC4)cc3[nH]2)c1-c1ccc(OCC2CCOCC2)cc1`, the growth was 20.4% (inactive). `CN1CCN(c2ccc3nc(-c4[nH]ncc4Nc4ncnc5c4OCCCN5)[nH]c3c2)CC1`: the growth was -74.9% (active).

For the molecule `Cn1cc(-c2nc(-c3c[nH]c4ncccc34)cs2)c2cc(F)ccc21`, the growth was 47.6% (inactive). The figure for `N=C(N)N=Nc1ccc(O)cc1` is 86.6% [100 µM] (inactive); for `COc1ccccc1-n1cnc(N)c1C(=O)c1cc(OC)c(OC)c(OC)c1` it is 29.1% (inactive). The figure for `C/C(=N\Nc1ccc2ccccc2n1)c1ccccn1` is -54.8% (active); for `Cc1ccc(-c2ccc(/C=C(\C#N)c3nc(-c4ccco4)cs3)o2)cc1` it is 87.5% (inactive).

For `CN1CCN(CC#CCn2c3c(c4ccccc42)C[C@]2(C)[C@H]4CC[C@@H]5[C@H]6[C@H]7OC(=O)[C@@]6(CCC7(C)C)CC[C@@]5(C)[C@]4(C)CC[C@H]2C3(C)C)CC1`, the growth is 99.5% (inactive). `COc1cc(C(=O)/C=C/c2cc(-c3ccc4c(c3)OCO4)n[nH]2)cc(OC)c1OC`: the growth was 55.7% (inactive). As to `Cc1nc([P+](c2ccccc2)(c2ccccc2)c2ccccc2)c(Sc2sc(-c3ccccc3)nc2[P+](c2ccccc2)(c2ccccc2)c2ccccc2)o1`, the growth is 19.2% (inactive). With `CC1(C)NCCC[C@]2(C)[C@H]3CC[C@@H]4[C@H]5[C@H](C(=O)/C=C/c6ccccn6)CC[C@]5(CO)CC[C@@]4(C)[C@]3(C)CC[C@@H]12`, the growth was 72.8% (inactive). Take `C=C(C)[C@@H]1CC[C@]2(C(=O)O)CC[C@]3(C)[C@H](CC[C@@H]4[C@@]5(C)C/C(=C/c6cccc(I)c6)C(=O)C(C)(C)[C@@H]5CC[C@]43C)[C@@H]12`: the growth is 30.9% (inactive). Take `NC1=NN(c2ccccc2)C(=O)/C1=C/c1ccc(Cl)cc1`: the growth was 81.2% (inactive). On to `O=C1CN(c2ccccc2)C(=O)C1C(=O)Nc1ccc(Cl)c(Cl)c1` (stereo not given), for which the growth was -3.41% [100 µM] (active).

For `Cn1cc(-c2nc(-c3c[nH]c4ncccc34)cs2)c2ccccc21`, the growth was 84.6% (inactive).

In the case of `Clc1cc(Cl)cc(Nc2ccc3c(OCCCN4CCOCC4)cccc3n2)c1`, the growth was 14.7% (inactive).

With `COc1c(N)c2c(c([N+](=O)[O-])c1OC)C(=O)OC2`, the growth is 102% (inactive). With `COc1cc2[nH]c(C(=O)c3cc(OC)c(OC)c(OC)c3)c(N)c2cc1C#CC1CC1`, the growth is 34.4% (inactive). For `CC(C)C[C@@H](NC(=O)[C@@H](Cc1ccccc1)NC(=O)c1cnccn1)B1O[C@H]2[C@H](O)[C@@H](C(=O)NCCCC[C@@H]3NC(=O)[C@@H](Cc4ccccc4)NC(=O)[C@H](CC(=O)O)NC(=O)CNC(=O)[C@H](CCCN=C(N)N)NC3=O)O[C@@H](CN)[C@H]2O1`, the growth is -36.7% (active).

For the molecule `C=C(C)[C@@H]1CC[C@]2(C(=O)N3CCCNCC3)CC[C@]3(C)[C@H](CC[C@@H]4[C@@]5(C)CCC(=O)C(C)(C)[C@@H]5CC[C@]43C)[C@@H]12`, the growth is 99.1% (inactive). `CC(C)(C)c1ccc(OP(=S)(N/N=C/c2ccccc2O)Oc2ccc(C(C)(C)C)cc2)cc1`: the growth was 76.5% (inactive).

As for `Cn1cc(-c2csc(-c3cn(C(=O)OC(C)(C)C)c4ccc(Br)cc34)n2)c2cccnc21`, the growth is 91% (inactive). The figure for `Cc1ccccc1-c1nc(C(Cl)Cl)nc2cc(-c3ccccc3)nn12` is 74.4% (inactive). Consider `C=C(C)[C@@H]1CC[C@]2(C(=O)O)CC[C@]3(C)[C@H](CC[C@@H]4[C@@]5(C)C/C(=C/c6ccc(OC)cc6)C(=O)C(C)(C)[C@@H]5CC[C@]43C)[C@@H]12`, for which the growth is 17.1% (inactive).

Turning to `COc1ccc(NC(=O)c2ccc3c(c2)nc(-c2cc4ccccc4[nH]c2=O)n3-c2cc(C(C)(C)C)[nH]n2)cc1`, the growth was 85.6% (inactive). As for `COc1ccc2nc(-c3c(-c4ccccc4)nc4ncccn34)[nH]c2c1`, the growth was 95.3% (inactive). As for `CC(=O)Cc1nsc(NC(=O)c2ccoc2COc2ccccc2)n1`, the growth is 93% (inactive).

With `CCN1CCN(C(=O)[C@]23CCC(C)(C)C[C@@H]2C2=CC[C@@H]4[C@@]5(C)C/C(=C/c6ccncc6)C(=O)C(C)(C)[C@@H]5CC[C@@]4(C)[C@]2(C)CC3)CC1`, the growth was -86% (active).

In the case of `CCN1CCN(C(=O)[C@@]2(C)CC[C@]3(C)CC[C@]4(C)C(=CC(=O)[C@@H]5[C@@]6(C)CC[C@H](OC7C[C@@H](O)[C@@H](O)C(C)O7)C(C)(C)[C@@H]6CC[C@]54C)[C@@H]3C2)CC1` (stereo not given in full), the growth was -69.3% (active). Regarding `COc1cc2nc(Cl)nc(Nc3cccc(C(=O)/C=C/c4ccc(Cl)cc4)c3)c2cc1OC`, the growth was 62.8% (inactive). As for `OCC12CCCC(CO)(COC1)C2O` (stereo not given), the growth is 107% (inactive). Consider `CC(=O)Oc1ccccc1C(=O)/C=C/c1cccc([N+](=O)[O-])c1`, for which the growth is 85.7% (inactive).

On to `Nc1ccc(Br)cn1`, for which the growth is 97.3% (inactive). The same measure for `CC(C)(C)c1[nH]nc2c1C(c1cc3ccccc3[nH]c1=O)Nc1cc(C(=O)OCc3ccccc3)ccc1N2` (stereo not given): 49.1% (inactive); for `O=C1C=Cc2ncccc2C1=O`: 90.7% (inactive); for `COc1cc2c(cc1-c1c(C)noc1C)ncc1nc(C3CCC(F)(F)CC3)n([C@@H](C)COC(F)F)c12`: 20.2% (inactive). The same measure for `Cn1cc(-c2nc(-c3c[nH]c4ncccc34)cs2)c2cc(Br)ccc21`: 80.5% (inactive).
